From the supplement of paper PMC11732987, “Enantioselective OTUD7B fragment discovery through chemoproteomics screening and high-throughput optimisation” (Communications Chemistry, 2025)
A number with no mark means an inactive call.

Columns and labels:
Assay in all cases: log2 ratio of Biotin-Ahx-Ub-VS probe labelling (fragment/DMSO); higher = less target engagement (more negative = stronger competition), active = hit call of the paper (q ≤ 0.05, log2 ratio ≤ -1)
Conditions in all cases: compound concentration: 200 uM; treatment time: 3 h
UniProt O00507 = biological target: UniProt O00507
Chain of UniProt O00507 (O00507 whole entry, the tested form may be a part): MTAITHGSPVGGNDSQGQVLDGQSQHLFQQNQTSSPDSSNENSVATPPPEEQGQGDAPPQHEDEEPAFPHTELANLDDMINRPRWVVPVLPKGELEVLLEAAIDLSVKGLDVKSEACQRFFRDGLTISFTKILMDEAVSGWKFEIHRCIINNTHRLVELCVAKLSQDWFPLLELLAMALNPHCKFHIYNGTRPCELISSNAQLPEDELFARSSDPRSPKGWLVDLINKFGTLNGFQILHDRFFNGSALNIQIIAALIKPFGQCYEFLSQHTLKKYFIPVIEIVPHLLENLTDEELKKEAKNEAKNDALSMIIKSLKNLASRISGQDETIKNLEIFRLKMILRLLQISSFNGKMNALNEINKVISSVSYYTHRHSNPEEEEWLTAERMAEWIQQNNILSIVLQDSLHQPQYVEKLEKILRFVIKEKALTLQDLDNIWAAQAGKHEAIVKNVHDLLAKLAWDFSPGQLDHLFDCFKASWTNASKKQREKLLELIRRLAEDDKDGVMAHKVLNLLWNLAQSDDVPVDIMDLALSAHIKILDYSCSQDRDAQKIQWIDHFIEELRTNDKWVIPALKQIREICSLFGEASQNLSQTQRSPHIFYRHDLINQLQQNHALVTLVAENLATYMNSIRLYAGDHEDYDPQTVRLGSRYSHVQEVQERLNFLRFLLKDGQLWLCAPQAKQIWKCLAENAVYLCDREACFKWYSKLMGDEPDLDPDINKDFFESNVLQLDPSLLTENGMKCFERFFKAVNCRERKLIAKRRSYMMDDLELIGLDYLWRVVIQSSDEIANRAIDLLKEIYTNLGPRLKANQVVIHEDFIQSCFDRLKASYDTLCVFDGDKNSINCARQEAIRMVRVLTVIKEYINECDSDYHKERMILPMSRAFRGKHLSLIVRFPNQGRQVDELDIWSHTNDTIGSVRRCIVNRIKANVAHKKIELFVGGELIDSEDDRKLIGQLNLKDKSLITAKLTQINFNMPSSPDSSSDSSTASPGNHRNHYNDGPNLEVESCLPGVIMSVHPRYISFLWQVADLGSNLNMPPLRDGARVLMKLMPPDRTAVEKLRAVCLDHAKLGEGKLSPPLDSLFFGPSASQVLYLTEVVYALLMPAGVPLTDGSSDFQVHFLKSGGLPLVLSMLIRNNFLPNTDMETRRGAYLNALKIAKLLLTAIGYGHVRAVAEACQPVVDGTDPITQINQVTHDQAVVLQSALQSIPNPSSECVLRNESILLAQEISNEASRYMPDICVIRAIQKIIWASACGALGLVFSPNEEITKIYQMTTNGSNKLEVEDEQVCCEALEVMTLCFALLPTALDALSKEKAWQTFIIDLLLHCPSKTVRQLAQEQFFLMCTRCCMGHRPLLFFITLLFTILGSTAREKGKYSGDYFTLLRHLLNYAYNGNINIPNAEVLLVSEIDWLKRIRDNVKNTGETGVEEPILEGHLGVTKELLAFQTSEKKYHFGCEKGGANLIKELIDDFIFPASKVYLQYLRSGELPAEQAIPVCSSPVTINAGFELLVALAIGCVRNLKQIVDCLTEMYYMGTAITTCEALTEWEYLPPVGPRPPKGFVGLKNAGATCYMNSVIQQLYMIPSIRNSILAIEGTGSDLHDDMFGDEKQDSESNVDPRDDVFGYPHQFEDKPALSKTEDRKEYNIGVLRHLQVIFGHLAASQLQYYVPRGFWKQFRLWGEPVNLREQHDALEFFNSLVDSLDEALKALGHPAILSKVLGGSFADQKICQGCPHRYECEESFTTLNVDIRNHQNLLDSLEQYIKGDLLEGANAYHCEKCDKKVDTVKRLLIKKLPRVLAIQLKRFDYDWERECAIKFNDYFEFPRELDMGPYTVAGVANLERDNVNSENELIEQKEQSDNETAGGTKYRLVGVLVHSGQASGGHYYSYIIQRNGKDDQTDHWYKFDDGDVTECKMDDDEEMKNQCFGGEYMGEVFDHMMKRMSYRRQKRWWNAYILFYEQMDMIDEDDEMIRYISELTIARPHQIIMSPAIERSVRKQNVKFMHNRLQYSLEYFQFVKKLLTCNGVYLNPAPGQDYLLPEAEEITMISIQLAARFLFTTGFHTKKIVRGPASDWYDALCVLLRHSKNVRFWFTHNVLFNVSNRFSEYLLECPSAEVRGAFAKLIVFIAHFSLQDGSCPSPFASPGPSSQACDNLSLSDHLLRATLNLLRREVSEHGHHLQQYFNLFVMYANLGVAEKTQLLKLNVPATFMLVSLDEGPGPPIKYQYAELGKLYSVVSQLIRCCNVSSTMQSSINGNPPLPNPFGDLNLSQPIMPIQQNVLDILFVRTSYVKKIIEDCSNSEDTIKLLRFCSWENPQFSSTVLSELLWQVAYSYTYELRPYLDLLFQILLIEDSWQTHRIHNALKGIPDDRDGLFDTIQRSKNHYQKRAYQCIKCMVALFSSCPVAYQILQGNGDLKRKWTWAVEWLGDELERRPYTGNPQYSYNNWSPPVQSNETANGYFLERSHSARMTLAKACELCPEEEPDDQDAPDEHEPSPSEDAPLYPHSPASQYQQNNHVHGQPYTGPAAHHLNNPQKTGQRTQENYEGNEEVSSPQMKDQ
Method in brief: (§1)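 Labelling with Biotin-Ahx-Ub-VS (0.5 µM final, 1 h) followed a 3 h triplicate treatment of HEK293T lysate (495 µg per sample, Tris/CHAPS/IGEPAL buffer with protease inhibitors) with fragment at 200 µM or vehicle. Labelled DUBs were NeutrAvidin-enriched, digested with LysC and trypsin, and run by diaPASEF LC-MS/MS. The values, average log2 fragment/vehicle ratios by unpaired t-test, come from global-median-normalised Spectronaut label-free quantities. Proteins with ≥2 unique peptides were used.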

UniProt P51784 = biological target: UniProt P51784
Chain of UniProt P51784 (P51784 whole entry): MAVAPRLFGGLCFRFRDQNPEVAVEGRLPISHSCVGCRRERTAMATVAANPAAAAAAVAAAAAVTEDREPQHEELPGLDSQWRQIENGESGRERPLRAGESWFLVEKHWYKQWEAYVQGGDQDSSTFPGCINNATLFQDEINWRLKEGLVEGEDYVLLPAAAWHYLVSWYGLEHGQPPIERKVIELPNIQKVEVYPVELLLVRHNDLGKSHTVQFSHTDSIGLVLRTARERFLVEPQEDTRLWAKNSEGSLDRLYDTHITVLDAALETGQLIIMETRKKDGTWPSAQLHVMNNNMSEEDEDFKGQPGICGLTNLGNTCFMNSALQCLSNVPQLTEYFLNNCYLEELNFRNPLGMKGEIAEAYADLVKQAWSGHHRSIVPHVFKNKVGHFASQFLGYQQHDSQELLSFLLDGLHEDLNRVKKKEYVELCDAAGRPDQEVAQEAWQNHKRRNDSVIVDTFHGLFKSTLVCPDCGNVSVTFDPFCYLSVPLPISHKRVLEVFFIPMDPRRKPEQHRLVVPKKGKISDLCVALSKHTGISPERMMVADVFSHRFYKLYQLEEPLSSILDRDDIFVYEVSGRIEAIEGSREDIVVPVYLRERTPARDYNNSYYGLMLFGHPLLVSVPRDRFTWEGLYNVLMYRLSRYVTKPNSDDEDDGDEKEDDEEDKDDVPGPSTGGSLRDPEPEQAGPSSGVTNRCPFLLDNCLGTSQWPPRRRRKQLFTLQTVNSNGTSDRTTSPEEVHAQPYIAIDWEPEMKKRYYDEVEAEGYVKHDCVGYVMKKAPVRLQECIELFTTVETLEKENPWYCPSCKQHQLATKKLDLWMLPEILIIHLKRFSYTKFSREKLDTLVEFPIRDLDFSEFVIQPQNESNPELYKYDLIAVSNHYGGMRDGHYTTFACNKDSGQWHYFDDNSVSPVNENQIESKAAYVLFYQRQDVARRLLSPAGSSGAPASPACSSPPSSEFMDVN
Method in brief: as §1

UniProt Q5T2D3 = biological target: T1, UniProt Q5T2D3
T1 sequence (whole entry): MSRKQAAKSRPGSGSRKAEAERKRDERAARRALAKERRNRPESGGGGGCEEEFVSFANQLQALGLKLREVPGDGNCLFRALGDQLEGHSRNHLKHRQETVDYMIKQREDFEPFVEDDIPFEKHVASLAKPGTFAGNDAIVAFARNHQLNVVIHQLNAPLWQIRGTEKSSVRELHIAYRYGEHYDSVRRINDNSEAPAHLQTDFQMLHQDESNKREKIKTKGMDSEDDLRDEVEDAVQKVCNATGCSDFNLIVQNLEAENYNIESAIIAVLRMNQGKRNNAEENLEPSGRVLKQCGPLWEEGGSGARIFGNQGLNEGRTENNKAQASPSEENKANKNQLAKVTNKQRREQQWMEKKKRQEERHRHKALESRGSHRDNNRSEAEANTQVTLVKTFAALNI
Method in brief: as §1

UniProt Q8TE49 = biological target: T2, UniProt Q8TE49
T2 sequence (whole entry): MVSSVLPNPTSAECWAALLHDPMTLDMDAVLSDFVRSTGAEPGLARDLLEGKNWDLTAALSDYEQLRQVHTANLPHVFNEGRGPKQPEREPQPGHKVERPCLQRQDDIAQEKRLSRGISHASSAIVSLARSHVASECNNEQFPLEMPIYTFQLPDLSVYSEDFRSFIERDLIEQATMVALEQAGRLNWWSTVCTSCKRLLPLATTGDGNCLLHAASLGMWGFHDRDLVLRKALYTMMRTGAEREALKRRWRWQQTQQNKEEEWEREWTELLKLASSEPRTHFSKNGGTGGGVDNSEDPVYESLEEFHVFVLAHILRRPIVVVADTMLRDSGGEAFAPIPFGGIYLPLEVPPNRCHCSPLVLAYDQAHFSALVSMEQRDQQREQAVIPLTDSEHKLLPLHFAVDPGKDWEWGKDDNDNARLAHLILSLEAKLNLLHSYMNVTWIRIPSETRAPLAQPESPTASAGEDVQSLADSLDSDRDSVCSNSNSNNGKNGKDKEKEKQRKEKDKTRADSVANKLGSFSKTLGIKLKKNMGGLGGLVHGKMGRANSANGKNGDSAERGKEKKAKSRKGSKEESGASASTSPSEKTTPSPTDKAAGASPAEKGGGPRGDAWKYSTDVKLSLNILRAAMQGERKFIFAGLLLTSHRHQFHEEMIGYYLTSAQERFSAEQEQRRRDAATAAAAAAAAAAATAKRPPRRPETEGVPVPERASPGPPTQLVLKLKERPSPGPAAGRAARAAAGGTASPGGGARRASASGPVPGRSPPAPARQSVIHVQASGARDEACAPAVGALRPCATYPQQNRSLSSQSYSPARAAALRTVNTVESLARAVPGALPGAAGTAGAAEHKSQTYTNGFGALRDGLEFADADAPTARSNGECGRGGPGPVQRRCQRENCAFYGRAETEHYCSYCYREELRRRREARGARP
Method in brief: as §1

UniProt Q9P2H5 = biological target: T3, UniProt Q9P2H5
T3 sequence (whole entry): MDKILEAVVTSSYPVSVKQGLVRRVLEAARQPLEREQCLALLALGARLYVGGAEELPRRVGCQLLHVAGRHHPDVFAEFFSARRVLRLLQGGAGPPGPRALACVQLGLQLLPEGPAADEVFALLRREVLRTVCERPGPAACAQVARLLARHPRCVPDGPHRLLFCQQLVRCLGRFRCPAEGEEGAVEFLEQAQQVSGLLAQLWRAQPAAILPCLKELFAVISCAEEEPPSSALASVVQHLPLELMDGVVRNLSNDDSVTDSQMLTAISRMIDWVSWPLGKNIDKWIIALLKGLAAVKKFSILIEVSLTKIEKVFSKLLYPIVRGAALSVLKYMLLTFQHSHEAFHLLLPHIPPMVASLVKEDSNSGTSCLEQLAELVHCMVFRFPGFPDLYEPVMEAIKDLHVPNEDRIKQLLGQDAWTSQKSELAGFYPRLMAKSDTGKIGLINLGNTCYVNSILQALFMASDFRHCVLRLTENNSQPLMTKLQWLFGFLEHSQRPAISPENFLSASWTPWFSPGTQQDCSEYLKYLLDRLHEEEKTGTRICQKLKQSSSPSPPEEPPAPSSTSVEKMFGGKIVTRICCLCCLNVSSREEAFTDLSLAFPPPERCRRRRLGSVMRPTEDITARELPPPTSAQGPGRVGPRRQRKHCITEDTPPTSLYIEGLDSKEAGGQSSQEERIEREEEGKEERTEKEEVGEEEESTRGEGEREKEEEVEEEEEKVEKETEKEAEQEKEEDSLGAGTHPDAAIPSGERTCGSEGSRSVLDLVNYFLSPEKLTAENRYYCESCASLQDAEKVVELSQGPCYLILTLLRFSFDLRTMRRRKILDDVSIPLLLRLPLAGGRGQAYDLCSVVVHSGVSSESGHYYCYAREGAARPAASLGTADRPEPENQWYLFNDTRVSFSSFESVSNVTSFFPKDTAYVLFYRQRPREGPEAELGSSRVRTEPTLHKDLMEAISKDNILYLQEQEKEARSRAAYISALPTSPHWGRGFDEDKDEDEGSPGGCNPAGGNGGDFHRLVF
Method in brief: as §1

UniProt Q9UGI0 = biological target: T4, UniProt Q9UGI0
T4 sequence (whole entry): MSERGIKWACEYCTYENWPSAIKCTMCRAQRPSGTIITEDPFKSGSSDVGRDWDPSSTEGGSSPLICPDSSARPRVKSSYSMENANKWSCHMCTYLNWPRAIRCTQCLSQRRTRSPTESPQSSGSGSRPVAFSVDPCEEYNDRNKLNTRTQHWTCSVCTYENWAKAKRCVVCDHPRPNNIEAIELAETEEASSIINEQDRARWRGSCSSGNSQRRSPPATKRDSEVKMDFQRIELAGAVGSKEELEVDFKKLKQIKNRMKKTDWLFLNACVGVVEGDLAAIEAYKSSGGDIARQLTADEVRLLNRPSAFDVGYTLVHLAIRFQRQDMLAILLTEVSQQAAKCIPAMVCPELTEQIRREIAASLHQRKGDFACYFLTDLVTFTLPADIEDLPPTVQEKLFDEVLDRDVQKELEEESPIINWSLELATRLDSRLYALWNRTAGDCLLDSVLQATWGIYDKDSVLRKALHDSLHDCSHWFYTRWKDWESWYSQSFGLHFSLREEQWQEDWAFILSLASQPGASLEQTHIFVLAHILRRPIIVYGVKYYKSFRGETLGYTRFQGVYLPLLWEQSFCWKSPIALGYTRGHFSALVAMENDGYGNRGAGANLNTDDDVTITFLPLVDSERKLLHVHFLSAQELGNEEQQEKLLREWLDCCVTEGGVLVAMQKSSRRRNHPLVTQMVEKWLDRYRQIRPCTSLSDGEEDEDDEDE
Method in brief: as §1

YOD1 = biological target: T5, YOD1 (UniProt Q5VVQ6)
T5 sequence (whole entry): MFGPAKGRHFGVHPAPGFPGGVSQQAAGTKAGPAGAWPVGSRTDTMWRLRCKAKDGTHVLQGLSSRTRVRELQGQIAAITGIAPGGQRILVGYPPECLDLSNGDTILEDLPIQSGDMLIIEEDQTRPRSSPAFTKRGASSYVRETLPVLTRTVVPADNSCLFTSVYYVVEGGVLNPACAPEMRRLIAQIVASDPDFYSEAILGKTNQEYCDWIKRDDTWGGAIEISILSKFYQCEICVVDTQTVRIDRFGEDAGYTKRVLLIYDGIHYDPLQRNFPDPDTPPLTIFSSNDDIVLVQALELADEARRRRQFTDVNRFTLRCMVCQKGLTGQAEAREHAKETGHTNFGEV
Method in brief: as §1

| SMILES | log2 ratio of Biotin-Ahx-Ub-VS probe labelling (UniProt O00507) | log2 ratio of Biotin-Ahx-Ub-VS probe labelling (UniProt P51784) | log2 ratio of Biotin-Ahx-Ub-VS probe labelling (UniProt Q5T2D3) | log2 ratio of Biotin-Ahx-Ub-VS probe labelling (UniProt Q8TE49) | log2 ratio of Biotin-Ahx-Ub-VS probe labelling (UniProt Q9P2H5) | log2 ratio of Biotin-Ahx-Ub-VS probe labelling (UniProt Q9UGI0) | log2 ratio of Biotin-Ahx-Ub-VS probe labelling (YOD1) |
| --- | --- | --- | --- | --- | --- | --- | --- |
| O=C(CCl)NC1CCOc2ccccc21 (stereo not drawn) | -0.574 | -0.702 | -0.795 | -1.79 (active) | -0.687 | -0.865 | -0.774 |
| Cc1cccc(N(CCC#N)C(=O)CCl)c1C | 0.294 | 0.0536 | -0.0559 | -1.26 (active) | -0.386 | -0.934 | 0.144 |
| O=C(CN1CCN(C(=O)CCl)CC1)Nc1cccc(F)c1 | 0.00838 | -0.0576 | -0.264 | -0.292 | -0.486 | -0.37 | 0.0312 |
| O=C(CCl)N1CCC2(CCC(O)CC2)CC1 | 0.0905 | 0.0738 | -0.238 | -0.64 | -0.118 | -0.316 | 0.0256 |
| Cc1cccc(NC(=O)[C@@H]2CCCN2C(=O)CCl)n1 | -0.299 | -0.00908 | -0.366 | -0.721 | -0.312 | -0.3 | -0.432 |
| O=C(CCl)N(C1=CCCCC1)C1CC1 | 0.309 | -0.0543 | -0.118 | -0.435 | -0.351 | 0.0561 | -0.0863 |
| O=C(CCl)N1CCC[C@@H]1c1ccon1 | -0.592 | -0.16 | -0.395 | -0.398 | -0.248 | -0.626 | -0.749 |
| O=C(CCl)NC1(c2ccc3c(c2)OCCO3)CCCC1 | -0.152 | -0.000106 | -0.339 | -0.447 | -0.3 | -0.26 | -0.199 |
| CN(CCC(O)c1ccc(Br)cc1)C(=O)CCl (stereo not drawn) | -0.198 | -0.124 | -0.111 | -1.29 (active) | -0.328 | -0.555 | 0.00847 |
| Cn1cc(CN(Cc2ccc(Cl)cc2)C(=O)CCl)cn1 | -0.606 | -0.11 | 0.147 | -0.82 | -0.065 | -0.327 | -0.0228 |
| O=C(CCl)N1CCN(C(=O)N2CCCCC2)CC1 | -1.18 (active) | -0.772 | -0.618 | -0.968 | -0.897 | -1.27 (active) | -0.827 |
| CS(=O)(=O)c1ccc(NC(=O)CCl)cc1 | -0.0176 | -0.0206 | -0.139 | -0.443 | -0.192 | -0.87 | 0.0991 |
| Cc1ccc(N(C(=O)CCl)C2C=CS(=O)(=O)C2)cc1 (stereo not drawn) | 0.428 | 0.0438 | 0.136 | -0.0818 | -0.196 | -0.0234 | 0.412 |
| CS(=O)(=O)c1ccc(CNC(=O)CCl)cc1 | -0.143 | -0.0799 | -0.383 | -0.563 | 0.0147 | -0.189 | -0.172 |
| Cc1ccc(CC(CO)CNC(=O)CCl)cc1 (stereo not drawn) | -0.3 | -0.172 | -0.293 | -0.933 | -0.149 | -0.929 | -0.164 |
| O=C(CCl)Nc1ccc(N2CCCC2=O)cc1 | -0.208 | 0.297 | 0.165 | 0.0701 | 0.00543 | -0.752 | 0.137 |
| Cl.O=C(CCl)N[C@H]1C[C@@H](n2cccn2)C1 | -0.599 | 0.0814 | 0.0298 | -0.369 | 0.122 | -0.284 | -0.324 |
| Cl.O=C(CCl)NC1(c2ncccn2)CCC1 | -0.0196 | 0.0134 | -0.0112 | 0.0256 | -0.0207 | -0.201 | 0.161 |
| O=C(CCl)N1CCN(c2nc3ccccc3o2)CC1 | -0.666 | -0.255 | -0.0854 | -0.515 | -0.57 | -0.691 | -0.434 |
